These results are taken from PubChem BioAssay.

A short description of test [1]: A549 cell viability effects, profiling panel, calcein-AM fluorescence, 48 h, basal (AID 1162). Also: test concentration not given here. The note with it: higher = more signal.
Test [2] is described as follows: adipocyte viability effects, profiling panel, cell-based, 3T3-L1 adipocytes, calcein-AM fluorescence, 48 h, basal (AID 1163). Also: test concentration not given here. The note with it: 3T3-L1 adipocytes viability, higher = more signal.
Test [3] is described as follows: HepG2 cell viability effects, profiling panel, calcein-AM fluorescence, 48 h, basal (AID 1164). Also: test concentration not given here. The note with it: higher = more signal.
Test [4] in a line: MM1S cell viability effects, profiling panel, calcein-AM fluorescence, 48 h, basal (AID 1165).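 Also: viability of MM1S multiple myeloma cells under basal unstimulated conditions; test concentration not given here.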 The note with it: higher = more signal.
The nature of test [5]: basal RPMI8226 viability, no added stimulus, profiling panel, cell-based, calcein-AM fluorescence, 48 h, PK04 Diversity Set (AID 1166).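 Also: cells grown under basal conditions without added stimulus; test concentration not given here.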 The following applies: RPMI8226 myeloma viability, higher = more signal.
The nature of test [6]: basal HepG2 mitochondrial membrane potential changes, profiling panel, cell-based, JC-1 fluorescence, 24 h, 100 nL compound (AID 1167). Also: test concentration not given here. The note with it: higher = more signal.
Test [7] in a line: basal 3T3-L1 adipocyte mitochondrial potential changes, profiling panel, cell-based, JC-1 fluorescence, 3T3-L1 adipocytes, 24 h, 100 nL compound (AID 1168). Also: test concentration not given here. The note with it: JC-1 mitochondrial fluorescence, higher = more signal, called active from +8 up or from −8 down.
Test [8] is described as follows: basal RPMI8226 mitochondrial membrane potential changes, profiling panel, cell-based, JC-1 fluorescence, 24 h, 100 nL compound (AID 1169). Also: test concentration not given here. The note with it: RPMI8226 myeloma, JC-1 mitochondrial potential fluorescence, higher = more signal.
Test [9] can be described thus: basal MM1S mitochondrial membrane potential changes, profiling panel, cell-based, JC-1 fluorescence, 24 h, 100 nL compound (AID 1170). Also: test concentration not given here. The note with it: higher = more signal.
A short description of test [10]: A549 lung cancer cell viability effects, profiling panel, resazurin fluorescence, 24 h, PK04 Diversity Set (AID 1171). Also: test concentration not given here. The following applies: higher = more signal, called active from +8 up or from −8 down.
Test [11] in a line: HepG2 liver cancer cell viability effects, profiling panel, resazurin fluorescence, 24 h, PK04 Diversity Set (AID 1172). Also: test concentration not given here. The note with it: higher = more signal. (The colour change of resazurin is a common sign of viable cells or microbes.)
The nature of test [12]: basal S. cerevisiae growth modulation, no modifier, primary screen, OD600, strain BY4716, 24 h, basal condition (AID 1173). The note with it: OD600, 24 h, higher = more signal, called active from +8 up or from −8 down.
Test [13] can be described thus: MM1S myeloma cell viability, profiling panel, resazurin fluorescence, basal, 24 h, PK04 Diversity Set (AID 1174).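 Also: MM1S multiple myeloma cell line; test concentration not given here.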 The note with it: higher = more signal, called active from +8 up or from −8 down.
Test [14] has as its target Dihydroorotate dehydrogenase (quinone), mitochondrial (Plasmodium falciparum (isolate 3D7)) (UniProt Q08210). In words: PfDHODH enzyme inhibitors, primary screen, biochemical, C-terminal His tag, absorbance 600 nm (AID 1175).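 Also: recombinant parasite enzyme with a five histidine tag at its C terminus; test concentration not given here.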 The note with it: DCIP absorbance 600 nm, higher = more signal, called active from +8 up or from −8 down.
The nature of test [15]: P. aeruginosa biofilm formation inhibitors, primary screen, strain PAO1, LB-PBS medium, absorbance 600 nm (AID 1176). Also: test concentration not given here. The note with it: P. aeruginosa PAO1 growth/biofilm, A600, 12 h; higher = more signal.
Test [16] in a line: S. cerevisiae RM11-1a growth modifiers, primary screen, strain RM11-1a, OD600, basal, 24 h (AID 1177).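 Also: cultures grown under basal conditions with no added stressor; test concentration not given here.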 The following applies: OD600, 24 h, higher = more signal, called active from +8 up or from −8 down.
A short description of test [17]: E. coli acrAB mutant growth effects, primary screen, E. coli filamentation inducers, strain DRC39, OD650, 24 h (AID 1178).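 Also: growth measured as culture turbidity by optical density at 650 nm; test concentration not given here.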 The note with it: higher = more signal, called active from +8 up or from −8 down.
The nature of test [18]: E. coli acrAB mutant growth effects, primary screen, E. coli filamentation inducers, strain DRC39, OD650, 48 h (AID 1179).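 Also: screen aims at cell division blockers that make cells filament.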 The following applies: E. coli DRC39 delta-acrAB growth, higher = more signal, called active from +8 up or from −8 down.
The nature of test [19]: RPMI8226 myeloma cell viability, profiling panel, resazurin fluorescence, basal, 24 h, PK04 Diversity Set (AID 1180).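 Also: RPMI8826 multiple myeloma cell line at 5000 cells per well; test concentration not given here.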 The following applies: higher = more signal.
Test [20] concerns the target E3 ubiquitin-protein ligase XIAP (Homo sapiens) (UniProt P98170). The test can be described thus: XIAP binders, primary screen, biophysical, small-molecule microarray, fluorescence 635 nm (AID 1181).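 Also: score merges 667 nm emission and signal to noise over triplicate slides.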 The following applies: small-molecule microarray binding, higher = more signal.

Activity calls are given as the source filed them. Unless noted, no rule for the calls is given here.

Chain of E3 ubiquitin-protein ligase XIAP (Homo sapiens) (P98170 whole entry, looked up): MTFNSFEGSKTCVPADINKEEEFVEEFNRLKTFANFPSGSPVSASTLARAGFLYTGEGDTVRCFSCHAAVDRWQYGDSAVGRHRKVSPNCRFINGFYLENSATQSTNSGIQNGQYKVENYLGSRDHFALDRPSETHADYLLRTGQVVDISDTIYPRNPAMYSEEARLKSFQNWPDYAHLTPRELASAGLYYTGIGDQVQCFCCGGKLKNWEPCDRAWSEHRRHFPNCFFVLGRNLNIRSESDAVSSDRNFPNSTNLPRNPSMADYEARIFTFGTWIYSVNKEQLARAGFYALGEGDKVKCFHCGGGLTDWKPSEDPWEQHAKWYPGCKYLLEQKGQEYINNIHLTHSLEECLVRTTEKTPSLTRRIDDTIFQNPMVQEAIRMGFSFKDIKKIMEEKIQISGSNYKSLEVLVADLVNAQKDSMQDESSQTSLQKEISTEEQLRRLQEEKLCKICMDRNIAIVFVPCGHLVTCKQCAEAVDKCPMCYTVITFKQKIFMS
Chain of Dihydroorotate dehydrogenase (quinone), mitochondrial (Plasmodium falciparum (isolate 3D7)) (Q08210 whole entry, looked up): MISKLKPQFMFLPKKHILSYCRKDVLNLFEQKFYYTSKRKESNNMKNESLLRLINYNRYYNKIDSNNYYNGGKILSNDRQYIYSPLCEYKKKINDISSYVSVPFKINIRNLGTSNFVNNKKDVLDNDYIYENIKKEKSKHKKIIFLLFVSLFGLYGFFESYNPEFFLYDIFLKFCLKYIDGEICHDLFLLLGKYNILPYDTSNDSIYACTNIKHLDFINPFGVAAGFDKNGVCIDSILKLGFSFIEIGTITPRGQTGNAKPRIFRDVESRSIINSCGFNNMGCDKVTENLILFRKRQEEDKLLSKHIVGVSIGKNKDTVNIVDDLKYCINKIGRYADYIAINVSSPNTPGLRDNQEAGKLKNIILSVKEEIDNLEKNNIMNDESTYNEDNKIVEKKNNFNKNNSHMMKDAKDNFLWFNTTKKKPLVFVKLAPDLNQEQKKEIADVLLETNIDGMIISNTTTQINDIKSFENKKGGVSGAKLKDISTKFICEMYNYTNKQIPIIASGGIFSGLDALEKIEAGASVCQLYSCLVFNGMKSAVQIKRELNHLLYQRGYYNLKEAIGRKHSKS

On to `[N-]=[N+]=NCc1ccccc1[C@H]1OC(c2ccc(OCCCO)cc2)=N[C@@]1(CCS(=O)(=O)c1ccccc1)C(N)=O`, for which the z-score was -0.733 in test [1]; 0.0036 in test [2]; -0.423 in test [3]; -1.83 in test [4]; -0.973 in test [5]; -2.13 in [6]. Moreover, the z-score was -1.36 (inactive) in test [7]; -0.397 in test [8]; -0.606 in [9]; 0.547 (inactive) in [10]; 0.437 in test [11]; -0.258 (inactive) in test [12]. The z-score was 0.284 (inactive) in test [13]; 0.274 (inactive) in test [15]; -0.296 (inactive) in test [16]; 0.0575 (inactive) in test [17]; -0.702 (inactive) in test [18]; -0.134 in [19]. For the same compound, the results for the composite z-score in test [14] and in [20] were -0.136 (inactive) and 0.182, respectively.

Take `COCCOC(=O)N1C(=O)[C@@]2(c3cc(C#Cc4ccc(OC)cc4)ccc31)[C@H](C(=O)N1CCCCCCC1)[C@H]1C(=O)O[C@H](c3ccccc3)[C@H](c3ccccc3)N1[C@@H]2c1ccc(O)cc1`: the z-score in test [1] is -0.938; in test [2], 1.07; in test [3] it was -0.618; in test [4], -0.26; in [5], -0.943; in [6] it was -0.73. Besides, the z-score in [7] is 0.88 (inactive); in [8], -0.0794; in test [9], -0.559; in test [10], 0.545 (inactive); in test [11], 0.808; in test [12] it was -0.404 (inactive). Moreover, the z-score in [13] is 0.0013 (inactive); in test [15], 0.721 (inactive); in test [16] it was 0.868 (inactive); in test [17], -0.919 (inactive); in test [18] it was -1.22 (inactive); in test [19] it was -0.206. Moreover, the composite z-score in [14] is -0.458 (inactive); in test [20], -0.0501.

Consider `COc1ccc([Si](C)(C)[C@@H]2[C@@H](CCO)O[C@]3(C(=O)N(Cc4cccc(N5C(=O)c6cccc7cccc5c67)c4)c4ccccc43)[C@H]2C)cc1`, for which the z-score is -1.03 in test [1]; 0.421 in [2]; -3.42 in test [3]; -1.32 in test [4]; -4.25 in test [5]; -0.543 in test [6]. For the same compound, the z-score was 0.145 (inactive) in test [7]; -1.05 in [8]; -1.77 in [9]; -2.26 (inactive) in test [10]; -1.83 in test [11]; 1.34 (inactive) in test [12]. Also, the z-score in test [13] is -2.77 (inactive); in test [15], 1.53 (inactive); in [16], 5.01 (inactive); in [17], 1.55 (inactive); in test [18], 0.97 (inactive); in test [19] it was -3.49. For the same compound, the composite z-score in test [14] is 0.518 (inactive); in [20], -0.0351.

Take `Cc1ccc(C(C)CC(O)C2C=CC3C(=O)N(c4ccccc4)C(=O)C3N2Nc2ccc(C(C)C)cc2)o1` (stereo not given): the z-score in test [1] was -1.12; in test [2], -0.279; in test [3], 0.137; in test [4] it was -1.41; in test [5], -1.19; in [6], -2.29. The z-score in test [7] was -1.44 (inactive); in test [8] it was -0.778; in test [9] it was 0.772; in test [10] it was -0.634 (inactive); in test [11], -1.32; in [12], 0.123 (inactive). Also, the z-score in test [13] is -0.905 (inactive); in test [15], 1.5 (inactive); in test [16] it was 0.685 (inactive); in test [17], -0.751 (inactive); in [18] it was -0.682 (inactive); in [19], -1.03. Besides, the composite z-score in test [14] is 0.824 (inactive); in test [20] it was -0.0238.

`C=C(CCCC)C(=O)CC[C@@H](OC(=O)c1cccnc1)c1ccccc1OCCO`: the z-score is -0.528 in [1]; 0.101 in test [2]; -0.14 in test [3]; -3.21 in test [4]; -2.92 in [5]; 0.0547 in [6]. Moreover, the z-score in [7] was 0.361 (inactive); in test [8], -0.754; in test [9], -1.33; in test [10], 0.335 (inactive); in test [11] it was 0.0748; in test [12], -3.02 (inactive). Also, the z-score was -1.22 (inactive) in [13]; -0.153 (inactive) in [15]; 0.231 (inactive) in [16]; 0.604 (inactive) in test [17]; 0.448 (inactive) in test [18]; -2.39 in test [19]. Further, the composite z-score in [14] is -2.63 (inactive); in test [20], 0.0325.

As to `CC(CO)N1C(=O)[C@@H]2C3C(=O)OCCC/C=C\[C@H]3OC23C=CCN(Cn2nnc4ccccc42)C(=O)[C@@H]13` (stereo not given in full), the z-score in test [1] is 0.0034; in test [2] it was -0.126; in [3], 0.789; in [4], 1.76; in test [5], 0.285; in test [6], 0.567. Also, the z-score was 0.425 (inactive) in test [7]; 0.222 in test [8]; -1.33 in test [9]; -0.0257 (inactive) in test [10]; 0.256 in test [11]; -0.159 (inactive) in test [12]. In addition, the z-score is 0.595 (inactive) in test [13]; 0.205 (inactive) in [15]; 0.549 (inactive) in test [16]; 0.935 (inactive) in [17]; 0.829 (inactive) in test [18]; 0.605 in test [19]. Further, the composite z-score was -2.72 (inactive) in [14] and 0.0511 in [20].

Take `COCCCNC(=O)[C@@]1(Sc2ccc(C)cc2)CC(=O)N(C2Cc3ccccc3C2)[C@@H]1c1ccc(CO)cc1I`: the z-score in test [1] was -0.126; in test [2] it was -0.175; in test [3] it was -0.65; in test [4], -2.45; in test [5], -2.27; in test [6] it was -0.188. Also, the z-score in [7] is -0.0568 (inactive); in test [8], -0.294; in test [9], -1.34; in [10], -0.3 (inactive); in test [11] it was -0.0076; in test [12], -2.87 (inactive). Also, the z-score was -2.79 (inactive) in test [13]; 0.196 (inactive) in test [15]; -0.429 (inactive) in test [16]; -0.0635 (inactive) in [17]; 0.0605 (inactive) in [18]; -2.31 in test [19]. Also, the results for the composite z-score in [14] and in [20] were -0.591 (inactive) and 0.108, respectively.

As to `O=C1NC(=O)C2C1C=CC(C(O)c1ccc3c(c1)OCO3)N2Nc1ccccn1` (stereo not given), the z-score was 0.732 in test [1]; -1.11 in test [2]; 0.641 in [3]; 0.0178 in test [4]; -0.12 in [5]; -0.465 in test [6]. For the same compound, the z-score in test [7] was -0.0272 (inactive); in test [8], 0.115; in test [9] it was -0.263; in test [10], -1.67 (inactive); in [11] it was -0.861; in [12], -0.117 (inactive). Besides, the z-score in [13] is -0.854 (inactive); in [15], 1.89 (inactive); in test [16], -0.86 (inactive); in test [17], 0.812 (inactive); in test [18], 1.3 (inactive); in test [19], -0.431. For the same compound, the composite z-score in test [14] was 0.315 (inactive); in test [20], 0.0185.

For the compound `CN(C)CCCN1C(=O)[C@@]2(c3ccc([N+](=O)[O-])cc3)CC(=O)N(CC34CC5CC(CC(C5)C3)C4)[C@@H]2c2ccc(CO)cc21`, the z-score in [1] was 2.86; in test [2] it was 0.338; in test [3], 0.28; in test [4], -0.18; in test [5], 0.621; in [6] it was 0.474. Moreover, the z-score in test [7] was 1.38 (inactive); in test [8] it was -0.0069; in [9] it was 0.41; in test [10], -0.928 (inactive); in test [11], -0.349; in test [12], 0.24 (inactive). The z-score was -0.752 (inactive) in [13]; -0.121 (inactive) in test [15]; 0.536 (inactive) in test [16]; 0.384 (inactive) in test [17]; 0.567 (inactive) in [18]; -0.959 in test [19]. Besides, the results for the composite z-score in test [14] and in test [20] were -7.42 (inactive) and -0.02, respectively.
